# According to PubChem BioAssay (EPA / NIEHS):
# Active and inactive are the calls of the source. Rule for the calls: active = hit-call score of the fitted dose curve at least 0.9, where 1 is the maximum; inactive = score below 0.9.
# Read-out: Intercellular Adhesion Molecule 1 (ICAM1), ICAM1 (gene 3383)
# Test: LTEA_HepaRG_ICAM1: Life Technologies and Expression Analysis (LTEA) Assay for Intercellular Adhesion Molecule 1 (ICAM1) using HepaRG (AID 2283507)
# Settings: mRNA level, 48 h; actives raise or lower the signal
# Description: LTEA_HepaRG is a cell based, multiplexed-readout assay that uses HepaRG, a human liver cell line, with measurements taken at 48 hours after chemical dosing on a 96-well plate.LTEA_HepaRG_ICAM1 is one of 102 assay component(s) measured in the LTEA HepaRG cell culture assay. It is a marker of Fibrosis.Data from the assay component LTEA_HepaRG_ICAM1 was analyzed into 1 endpoint. This assay endpoint, LTEA_HepaRG_ICAM1, was analyzed with bidirectional fitting relative to DMSO as the negative control and baseline of activity. Using a type of inducible reporter, measures of mRNA induction for gain or loss-of-signal activity can be used to understand regulation of transcription factor activity. To generalize the intended target to other relatable targets, this assay endpoint is annotated to the cell adhesion molecules intended target family, where the subfamily is Immunoglobulin CAM.
# A total of 1060 chemcials from the ToxCast library were tested in eight-point concentration-response experiments. Cell culture and cytotoxicity assays were conducted at Thermo Fisher Scientific's Custom Services facility (Madison, WI). A single lot of human HepaRG cells (Thermo Fisher Scientific, Frederick, MD) was used for the cell culture experiments. 96-well format collagen type I coated plates of human HepaRG cells were prepared using established methods. Briefly, cryopreserved HepaRG cells were thawed, plated at a density of approximately 100,000 cells/well in HepaRG Thaw, Plate, and General Purpose media (HPRG770, Thermo Fisher Scientific), and incubated for 48 hours. 0.5% DMSO was selected as vehicle control to balance the requisite need of DMSO in HepaRG cultures to maintain differentiation (for example, baseline metabolism, proportions of hepatocytes vs. cholangiocytes), while enabling further hepatic receptor pathway activation (for example, PXR and CAR) in response to chemical exposure. 48 hours after plating, the culture medium was replaced with HepaRG Serum-Free Incudtion Media. Cells were exposed to each test chemical in duplicate and maintained in CO2 incubators for another 48 hours. Chemical plates were thawed to room temperature and 200x concentrations of treatment groups were prepared. 8-point conentration-reponse curves were made with the highest exposure at 100 uM, followed by half-log dilutions, all in 0.5% DMSO. Each test plate contained variouse controls, induction positive controls (1mM phenobarbital), cytotoxicity positive controls ([…] aflatoxin B1), vehicle controls (0.5% DMSO), and total lysis controls (0.5% DMSO). Cell morphology images were taken using an Essen IncuCyte FLR automated microscope, with six 96-well plates imaged in about 24 minutes. Images were captured and exported and JPEG files. Spent culture media was transfered to black-well plates for the LDH assay, and remaining media was sorted at -80 C for later use. Cells were treated with RLT buffer and frozen until shipped for gene expression analysis. Total RNA was isolated from the cell suspension in 75 uL of Buffer RLT (Qiagen, Germantown, MD 20874) by Quintiles/Expression Analysis (Durham, NC) using a custom isolation procedure. Total RNA from each plate well was transferred to a preamplification plate. Fluidigm's 96.96 Dynamic ArrayTM (Fluidigm, Amsterdam, the Netherlands) technology was used for gene expression analyses by quantitative reverse transcription polymerase chain reaction (qRT-PCR, performed by Quintiles/Expression Analysis, Durham, NC)89. Standard TaqManTM Assays (Applied Biosystems/ThermoFisher Scientific, Foster City, CA) were used to assess the expression of 93 genes selected based on their selectivity and sensitivity to important hepatic receptors known to be modulated by environmental chemicals; importance in human hepatocyte functionality; and hepatotoxicity. […]
SMILES,outcome,AC50
Cn1cnc2c1c(=O)[nH]c(=O)n2C,inactive,
CN(C)CCCN(C)CCCN(C)C,inactive,
Nc1nc(Cl)nc2c1ncn2[C@H]1C[C@H](O)[C@@H](CO)O1,inactive,
N[C@@H](Cc1c[nH]c2ccccc12)C(=O)O,inactive,
NCCOCCOCCN,inactive,
CC(C)NCC(O)c1ccc(O)c(O)c1 (stereo not given),inactive,
CCCCCCC(CCCCCCCCCCC(=O)OCC(COC(C)=O)OC(C)=O)OC(C)=O (stereo not given),inactive,
Cc1cc(Cc2ccc(N)c(C)c2)ccc1N,inactive,
O=C1NC(=O)C(c2ccccc2)(c2ccccc2)N1,inactive,
O=C(O)c1cccnc1,inactive,
CCCC(=O)O,inactive,
CC(C)(C)c1ccccc1,inactive,
CC(C)c1cccc(C(C)C)c1,inactive,
CC(C)OC(=O)C(C)(C)Oc1ccc(C(=O)c2ccc(Cl)cc2)cc1,inactive,
COc1ccc(C(=O)Nc2nc3ccccc3c(NCc3ccccc3)c2C#N)cc1,inactive,
CC(=O)[C@@]1(O)CC[C@H]2[C@@H]3CCC4=CC(=O)CC[C@]4(C)[C@H]3CC[C@@]21C,inactive,
O=C(O)c1[nH]n(-c2ccc(S(=O)(=O)O)cc2)c(=O)c1N=Nc1ccc(S(=O)(=O)O)cc1,inactive,
O=C1O[C@H]([C@H](O)CO)C(O)=C1O,inactive,
CC(C)c1cccc(C(C)C)c1NC(=O)NS(=O)(=O)c1cc(C(C)(C)O)co1,inactive,
Oc1ccc(O)cc1,inactive,

SMILES,outcome,AC50
C=CCc1ccc(OC)c(OC)c1,inactive,
CN(C)C(=O)NC1(c2ccccc2)CCN(CC[C@@]2(c3ccc(F)c(F)c3)CN(C(=O)c3ccccc3)CCO2)CC1,inactive,
C/C=C/c1ccc(OC)cc1,inactive,
O=C(NS(=O)(=O)/C=C/c1cccs1)c1ccc(F)cc1Br,inactive,
CCc1cc(C2=C(C(=O)O)N(c3ccccc3C(F)(F)F)S(=O)(=O)c3ccccc32)cc2c1OCO2,,50 µM (active)
CC(=O)OCC(COC(C)=O)OC(C)=O,inactive,
CC1=C(C)S(=O)(=O)CCS1(=O)=O,inactive,
O=C1CCCCC1,inactive,
Cc1ccc(C(C)(C)C)c(O)c1,inactive,
CC(C)COC(=O)CCCCC(=O)OCC(C)C,inactive,
C=CCCCCCCCCCCCC,inactive,
NC(=Nc1ccccc1)Nc1ccccc1,inactive,
CCCCCCCCCC[N+](C)(C)[O-],inactive,
CCCCc1nc2cccnc2n1Cc1ccc(-c2ccccc2-c2nnn[nH]2)cc1,inactive,
O=C1c2c(O)cccc2Cc2cccc(O)c21,inactive,
C#CC(O)C(CC)CCCC (stereo not given),inactive,
NC=O,inactive,
S=c1[nH]c2ccccc2s1,inactive,
Cc1cc(SC2=C(O)C[C@@](CCc3ccc(N)cc3)(C(C)C)OC2=O)c(C(C)(C)C)cc1CO,inactive,
O=Cc1ccccc1C=O,inactive,
